Screening results deposited in PubChem by National Center for Advancing Translational Sciences (NCATS).
HT1080NT lethal – kills 2HG-producing HT-1080-NT fibrosarcoma cells | HT-1080-NT fibrosarcoma viability, CellTiter-Glo ATP luminescence, 48 h | Potency, µM (top dose mostly 46.1 µM), for the others: at the highest dose activity, negative = less viability, most hits filed as cytotoxic | 360,000 compounds, 1.6% hits | AID 686970;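 also: NT is the 2HG producing partner of a matched IDH1 knockdown line; 0% = DMSO-treated cells and -100% = media-only wells without cells; nearly all actives have a fitted effect of over 55% in size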
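Luminescent CellTiter-Glo readout after 48 hours of compound exposure at 37 degrees C defined viability of HT-1080-NT cells. Activity was normalized to DMSO wells and cell-free media wells; concentration-response curves were fitted and assigned curve classes.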
KB-V1 cytotox – kills drug-selected multidrug resistant KB-V1 cells. AID 1347076. 400,000 compounds, 3.4% hits. KB-V1 MDR cells viability, CellTiter-Glo, 72 h. Potency, µM (top dose mostly 46.1 µM), usual class: cytotoxic; also: % is scaled to controls: 0 for no effect and ±100 for the full control effect; nearly all actives have a fitted effect of over 60% in size
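qHTS viability screen in drug-selected KB-V1 MDR cells: 72 h compound treatment at 37 degrees C, ATP luminescence end point.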
KB-3-1 tox – kills parental KB-3-1 adenocarcinoma cells. KB-3-1 viability, CellTiter-Glo ATP luminescence, 72 h. Potency, µM (top dose mostly 46.1 µM), most hits filed as cytotoxic. 400,000 compounds, 1.4% hits. AID 1347075; also: % is scaled to controls: 0 for no effect and ±100 for the full control effect; nearly all actives have a fitted effect of over 60% in size
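72 h, 37 °C compound treatment of KB-3-1 parental cells; CellTiter-Glo added, 10 min, luminescence read. Data corrected against DMSO-only plates and normalized before curve fitting.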
HT1080 IDH1KD tx – toxicity to HT-1080 IDH1 knockdown cells (counter line); HT-1080 IDH1 knockdown viability, ATP luminescence, 48 h; Potency, µM (top dose mostly 46.1 µM), for inactives: at the top dose activity, negative = toxicity, usual class: cytotoxic; 360,000 compounds, 2% hits;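 also: 0% = DMSO wells and -100% = cell-free medium wells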
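After a 2 h attachment period, IDH1KD HT-1080 cells took pin-transferred compound for 48 h at 37 °C; ATP-based luminescence after 10 min room-temperature reagent incubation reported viability.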
SW480 rerep – induces DNA re-replication in SW480 colon adenocarcinoma cells; SW480 DNA re-replication, Hoechst DNA content imaging, 48 h; Potency, µM (top dose mostly 46.1 µM), inactives show at the highest dose re-replication activation, hits mostly activators; 340,000 compounds, 1.8% hits; AID 624297; also: % of control where 0% means no effect; nearly all actives have a fitted effect of over 55% in size
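Hoechst fluorescence of nuclei (405 nm excitation, 500-530 nm emission) measured by plate-scanning imager after 48 hr compound exposure at 37 C; re-replication scored as increased number of nuclei with elevated intensity.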
MCF10A rereplic – DNA re-replication induction in MCF 10a cells. MCF 10A DNA re-replication, Hoechst nuclear intensity, 48 h. Potency, µM (highest dose often 46.1 µM), for the others: top-dose activity, positive = re-replication, usual class: activators. 350,000 compounds, 2.9% hits. AID 624296; also: % of control where 0% means no effect; nearly all actives have a fitted effect of over 50% in size
* hit, by the source's call; i = inactive; ? = inconclusive; / = no result shown; [ ] = dose if it differs, or a comment. This is a sample that favours compounds with a hit; in the whole collection about 7.9% have one here. Calls follow the shape of the dose curve; as a rule, active = well fitted curve in the direction sought with a large enough effect; inconclusive = small, poorly fitted or top-dose-only effect, or another doubt; inactive = no such curve, though single readings can be large; an effect the other way counts as inactive or inconclusive. Potency is read from the fitted curve at half-maximal effect.

SMILES	HT1080NT lethal	KB-V1 cytotox	KB-3-1 tox	HT1080 IDH1KD tx	SW480 rerep	MCF10A rereplic
CC(=O)NC(Cc1ccc(F)cc1)C(=O)NC1CCN(c2ncccc2[N+](=O)[O-])CC1 (configuration not stated)	10%	i	i	1%	-33%	0.82µM*
CCc1ccc2nc(N(CCCN(C)C)C(=O)c3ccc(S(=O)(=O)N(C)C4CCCCC4)cc3)sc2c1	?	i	?	23µM*	?	18µM*
Cc1nn(CC(=O)Nc2ccc(Cl)c(S(=O)(=O)N(C)C)c2)c(C)c1[N+](=O)[O-]	2%	21µM*	i	3%	2%	?
CC(=O)c1cccc(NC(=O)c2ccc(N(Cc3ccccc3)S(C)(=O)=O)cc2)c1	-11%	21µM*	?	-26%	-8%	14%
Cc1cc(C(=O)N2CCCC(C(=O)c3ccc(Cl)cc3C)C2)no1 (configuration not stated)	-9%	?	i	-3%	23µM*	?
COC(=O)c1ccc(Oc2nc(SC)nc(N(C)C)n2)cc1	2%	i	i	0%	-11%	2%
C#CCN(CC=C)C(=O)c1ccc2nc(C3CCCCC3)oc2c1	14%	?	i	3%	11%	-5%
O=C1C=C(Nc2ccccc2C(=O)O)c2ccccc2C1=O	?	i	i	18µM*	36%	30%
CSc1ncc2c(n1)-c1ccccc1N(Cc1ccc(Cl)cc1)S2(=O)=O	/	i	i	/	/	/
CCOc1ccc(NC(=O)CN(C)S(=O)(=O)c2ccc3c(c2)c(=O)n(C)c(=O)n3C)cc1	/	i	i	/	/	/
Cc1ccc(N2CCN(C(C(=O)Nc3c(C)cccc3C)c3ccccc3OC(F)(F)F)CC2)cc1 (configuration not stated)	-27%	i	i	-19%	/	/
Cc1cccc(-n2ncc3c(Nc4c(C)cc(C)cc4C)ncnc32)c1	/	?	9.2µM*	/	/	/
COc1ccc(C2CC(O)(c3ccccc3)Oc3c(C)ccc(C)c32)cc1 (configuration not stated)	-30%	?	?	-15%	?	?
CCOC(=O)C1(C)CCCN(C(=O)c2cccc3ccccc23)C1 (configuration not stated)	15%	i	i	1%	/	/
Cc1ccc(S(=O)(=O)Nc2ccc3nc(-c4cccc(Cl)c4)oc3c2)cc1	/	i	i	/	/	/
CCOc1ccc(Br)cc1S(=O)(=O)NCC(c1ccc(OC)cc1)N1CCOCC1 (configuration not stated)	-2%	i	i	-2%	-8%	-1%
O=C(NCCSCc1c(F)cccc1Cl)C1CCN(S(=O)(=O)Cc2ccccc2)CC1	/	i	i	/	/	/
Clc1ccc(C2=Nn3c(nnc3-c3n[nH]c4c3CCC4)SC2)cc1Cl	-29%	4.6µM*	?	?	?	?
COc1ccc(NC(=O)Nc2ccc(Cc3ccncc3)cc2)cc1OC	-7%	i	i	-19%	-4%	2%
CCOc1ccc(N(CC(=O)Nc2ccccc2C(=O)N2CCOCC2)S(=O)(=O)c2ccc(F)cc2)cc1	0%	4.6µM*	i	9%	0%	0%
CCOC(=O)/C(C#N)=C/c1cc(C)n(-c2ccccc2)c1C	4%	9.2µM*	i	12%	0%	?
C=CCOC(=O)C1=C(C)NC(=O)NC1c1cn(-c2ccccc2)nc1-c1cccs1 (configuration not stated)	?	21µM*	i	10µM*	-6%	10%
CC(=O)c1cc(C#N)c(SCCC(C)C)nc1C	9%	i	i	-1%	1%	2%
Cc1ccc2nc(-c3ccncc3)c(NC3CCCC3)n2c1	-3%	i	i	-4%	?	?
CCNC(=O)N1CCN(CCCC(c2ccc(F)cc2)c2ccc(F)cc2)CC1	16µM*	?	i	?	-15%	?
SMILES	HT1080NT lethal	KB-V1 cytotox	KB-3-1 tox	HT1080 IDH1KD tx	SW480 rerep	MCF10A rereplic
CC(=O)Nc1cccc(-c2ccnc3c2CC(C)(C(=O)Nc2ccc(Cl)c(C(F)(F)F)c2)O3)c1 (configuration not stated)	?	?	?	23µM*	/	/
CCOc1cc(C(=O)NC(C)C2CC3CCC2C3)cc(OCC)c1OCC (configuration not stated)	19%	i	i	26%	-3%	13µM*
CCOC(=O)c1cnc2c(ccc3ccccc32)c1Nc1ccc(N(C)C)cc1	/	i	i	/	/	/
Cn1c(Cl)c(C(=O)Nc2ccc(Cl)cc2)c2ccccc21	-4%	21µM*	8.2µM*	-23%	22%	11%
O=C(c1ccc2nc[nH]c2c1)N1CCc2ccccc2C1	5%	i	i	17%	-1%	3%
COc1ccc(NC(=O)N(C)C[C@H]2Oc3ccc(NC(=O)c4ccncc4)cc3C(=O)N([C@H](C)CO)C[C@@H]2C)cc1	-3%	i	i	-2%	27%	?
Cc1cc(C)c2oc(-c3ccc(Cl)c(NC(=O)c4cccs4)c3)nc2c1	/	i	i	/	/	/
O=Cc1ccc(I)cc1	/	i	i	/	/	/
c1ncc2snnc2n1	/	i	i	/	/	/
Cc1nc(N2CCC(C)CC2)c2c(C)c(C(=O)Nc3ccccc3C(F)(F)F)sc2n1	0%	i	i	-12%	1%	9.2µM*
CCN1C(=O)c2cccc3c(S(=O)(=O)NCc4ccccc4)ccc1c23	-6%[9.24 µM]	i	i	-4%	?	16µM*
C/C(=N\NC(=O)c1ccccc1O)c1ccc(Br)s1	?	?	i	15µM*	/	7%
O=C1C(NS(=O)(=O)c2cccs2)=C(N2CCN(Cc3ccccc3)CC2)C(=O)c2ccccc21	-1%	23µM*	i	-11%	-12%	13%
CCOc1ccc2[nH]cc(-c3csc(N)n3)c2c1	-12%	i	i	6%	9%	7%
